We go through 40 sequences from the supplement of paper PMC10681739.

The target of the test is T1, ETS1 (UniProt P14921).
T1 sequence: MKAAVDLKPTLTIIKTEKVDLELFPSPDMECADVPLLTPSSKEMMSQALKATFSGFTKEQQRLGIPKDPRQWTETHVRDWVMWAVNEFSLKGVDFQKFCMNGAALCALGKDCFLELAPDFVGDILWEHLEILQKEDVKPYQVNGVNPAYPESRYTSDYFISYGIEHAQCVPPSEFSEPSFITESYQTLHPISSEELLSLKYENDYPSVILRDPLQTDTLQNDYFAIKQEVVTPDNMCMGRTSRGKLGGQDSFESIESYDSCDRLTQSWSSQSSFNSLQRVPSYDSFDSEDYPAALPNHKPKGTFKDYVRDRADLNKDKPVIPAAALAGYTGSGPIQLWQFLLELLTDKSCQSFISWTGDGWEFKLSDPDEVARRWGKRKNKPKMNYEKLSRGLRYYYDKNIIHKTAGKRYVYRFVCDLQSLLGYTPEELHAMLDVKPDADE
Put plainly: ETS1 binding intensity (PBM fluorescence), ETS1 alone (arbitrary fluorescence units); higher = stronger binding. The note with it: ETS1 concentration 1 nM; RUNX1 concentration 0 nM. The protocol:
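Cooperative genomic-context PBM: 36-bp genomic probes with neighbouring ETS1 and RUNX1 sites, double-stranded on Agilent 4x180k arrays. Full-length recombinant human ETS1 (1 nM) was incubated alone or with RUNX1 (25 nM) and detected with anti-ETS1 antibody plus Alexa488 secondary. Value is the median fluorescence intensity over 4 replicate spots; the ETS1+RUNX1 data were normalised to the ETS1-only data using probes without RUNX1 sites. The 36-bp variable region sits on the array probe with constant linker/primer flanks that are not printed.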
For the sequence ACCAACCGGAAGTGATCGTGTTGTGGCCGAAGGAGG, the ETS1 binding intensity amounted to 16100.
For CTTACAGTCACAACAGGATGTGGTTTGACATTTACT, the ETS1 binding intensity is 6780.
The value for TTACAATCATTTCCTCTCTGTGGTTTGGTGACAAAT was 722; that for AGCACGCCGGGAAATGGAGTCTCAGGTGGTTTTTAA was 443; that for TGAGTCATTTCCTGGGTGGGGGCCACAAGACCAGGT was 540.
The value for ACGTACGGGATGTGGGAGGTTTGTTTTGACCACACC was 492.
With TGGCAGCGGGTGCGGAAACCACAGGCCTCCAGGCTT, the ETS1 binding intensity was found to be 701.
Consider CGCCTGCCCCACTTCCGCCCGGACCCGCAGCCCCTA, for which the ETS1 binding intensity is 2450.
The value for GAAAGACAGGATGTGGGATAGATCTCAACCACCTTT was 2590; that for TTTTGCCCAACAGGATGTGGTTTCTAAAGCAGACGG was 6620; that for AGAAACATCCTGCCCAGCCACCTGACCACAAGGCAC was 377.
GGGCAGGCCGGATGTGGGAGACCACAAAGCCCAAGG registered an ETS1 binding intensity of 5360.
The value for TAGCAGGAAGCCGATTCGCCCTATATGCAACCACTT was 549.
The result for GGATGAACAGGAAGCTAAAGTAAATACCACAGTGAC reads 1710; that for TTGATTGGAGCAGGATGTGGTCAGAACAGTATGCAG, 3190; that for TTTTCCCACTTCCTAGGTTGTGGTGGGGATTACACA, 475.
CCTTTACTTCCTTTTACTTCTAACCACAGAATTAAA displayed an ETS1 binding intensity of 444.
In turn, CACTCCCCCATTCCGGCTGCAGGTTGAGGTTTGGAA had an ETS1 binding intensity of 517.
The value for GCTGCAAGGCGGAAGCAGCGCGGTCGGACGGGCATG was 1650; that for GAGCAACCAGGAAGAGCTTTGGCTGTGGGCTAAGAT was 511.
CGGCATCTGACAGGATGTGGGCAGGGAGAGAGAGAC came in with an ETS1 binding intensity of 3780.
The value for CTGTCCGCGACATCCGGGACCTGCGGGACCGCCGAT was 1250.
The value for CTCACTTCCCCGGCAGCTCCCTCGCCCCGACCGCAG was 406.
Regarding AGAACAGGATGTTCTGAGTACAGCATGAACCTCAAA, the ETS1 binding intensity amounted to 1280.
The result for GGAAAGCGGAAGAAAAAAGCAAGATGGGACCGCAAG reads 445; that for CTCTCCACCTCCTTCCGACCAGGACCGCACCCCCCC, 986; that for GCTGTCCATTTCCGAGATGTTAATGCGGGATCTTGC, 408.
In turn, GTGAACTTCCTCCCCCACTGCCTATTTTTACCGCAG returned an ETS1 binding intensity of 624.
ACACAGGAAGCAAAAGTTAAGCTATAAAACCCGCAA registered an ETS1 binding intensity of 571.
AGACCCGGAAATGGTGGGTGTTTCTTGCAACCACGG registered an ETS1 binding intensity of 1810.
The value for CGCCTACTCTACTTCCGCGGTCGGCCGGGTAAGGAC was 603; that for AGAAAAGGAAATGGTGGGCTGCACACCACAGCTCAC was 477.
The value for CACTGCGGAAGCAGTGTAGAGAGGTGGTTATCAGTG was 707; that for AATGGGCTTGGTTTCCTGTGGGTTTGTAGCTTTGTA was 519; that for TTTAAGGGCGGAAAGGCTTTAGCCGCAAAATGGCTT was 547.
The result for ATACTGAGTCATTTCCTGTGGTGTTATTGTGTTGTA reads 1760.
TGCAATTGGCAGACAGGAAACCGCGGCGTTTTCTGG returned an ETS1 binding intensity of 5340.
The result for CCGCCCTCCACCGAGTTCCGGCCACAGAGCGGGCCC reads 536; that for GCGCCCCGTCCTTCCGCAGCCCAACCGCCTCTTCCC, 476.
Take AATTGAGACAGGAAATGTTGGTTTGTGGTCAGGCAC: the ETS1 binding intensity is 5020.
